Experimental findings from PubChem BioAssay (EPA / NIEHS) are described below.

The source made the active and inactive calls. How the source made its calls: active means hit-call score of the fitted dose curve at least 0.9, where 1 is the maximum; inactive means score below 0.9.

Assay [1] in a line: CCTE_Padilla_ZF_Score.Craniofacial: CCTE's 144 Hour Post-fertilization zebrafish Assay Score for Craniofacial Malformation, Padilla Lab (AID 2284405). In a few lines: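 Wild-type zebrafish embryos (with chorions), one per well in 10% Hanks', were dosed at 6–8 hpf in sealed plates and kept at 26C. They were rinsed at 5 dpf. At 6 dpf two blinded assessors scored craniofacial malformations by brightfield stereomicroscopy.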

Assay [2] can be described thus: CCTE_Padilla_ZF_Score.Edema: CCTE's 144 Hour Post-fertilization zebrafish Assay Score for Edema Malformation, Padilla Lab (AID 2284406). The procedure, abridged: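 Wild-type zebrafish embryos, one per well in Hanks' solution, dosed at 6-8 hpf, sealed and reared at 26C on a 14:10 h cycle; rinsed on 5 dpf. At 6 dpf, blinded assessors scored edema by stereomicroscopy.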

Assay [3] is described as follows: CCTE_Padilla_ZF_Score.Spine: CCTE's 144 Hour Post-fertilization zebrafish Assay Score for Spine Malformation, Padilla Lab (AID 2284407). In a few lines:
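Wild-type zebrafish embryos, one per well in Hanks' solution, dosed at 6–8 hpf in sealed plates at 26C, 14:10 h light:dark; rinsed at 5 dpf. Two blinded assessors scored spinal defects by stereomicroscopy at 6 dpf; fitted versus DMSO.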

Assay [4] can be described thus: CCTE_Padilla_ZF_Score.Swim_bladder: CCTE's 144 Hour Post-fertilization zebrafish Assay Score for Swim Bladder Malformation, Padilla Lab (AID 2284408). The procedure, abridged: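 Wild-type zebrafish embryos, one per well in 10% Hanks', dosed at 6–8 hpf, sealed, reared at 26C and rinsed at 5 dpf. Blinded assessors scored uninflated swim bladder by stereomicroscopy at 6 dpf, relative to DMSO.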

The nature of assay [5]: CCTE_Padilla_ZF_Score.Position: CCTE's 144 Hour Post-fertilization zebrafish Assay Score for Position, Padilla Lab (AID 2284409). The procedure, abridged:
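Wild-type zebrafish embryos (with chorions) exposed singly from 6–8 hpf in sealed wells of Hanks' solution at 26C, rinsed at 5 dpf. At 6 dpf, blinded assessors scored abnormal water-column position by brightfield stereomicroscopy, relative to DMSO.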

The nature of assay [6]: CCTE_Padilla_ZF_Score.Living: CCTE's 144 Hour Post-fertilization zebrafish Assay Score for Viability, Padilla Lab (AID 2284410).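 Further: larval death at 6 dpf judged by absent heartbeat or coagulation.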 In a few lines: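 Wild-type zebrafish embryos were exposed singly from 6–8 hpf in sealed wells of Hanks' solution at 26C, then rinsed at 5 dpf. At 6 dpf, blinded assessors scored mortality (no heartbeat or coagulation) by stereomicroscopy, fitted against DMSO.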

Assay [7] is described as follows: CCTE_Padilla_ZF_Score.General: CCTE's 144 Hour Post-fertilization zebrafish Assay Score for General Malformation, Padilla Lab (AID 2284411). In a few lines:
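Wild-type zebrafish embryos were plated singly at 6-8 hpf in 10% Hanks' and exposed in sealed wells at 26C until rinsed on 5 dpf. At 6 dpf two blinded assessors scored mortality, hatching and malformations by stereomicroscopy; gain-of-signal versus DMSO.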

The nature of assay [8]: CCTE_Padilla_ZF_Score.Blood_pooling: CCTE's 144 Hour Post-fertilization zebrafish Assay Score for Blood Pooling, Padilla Lab (AID 2284415). The procedure, abridged:
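Wild-type outbred zebrafish embryos, one per well in 10% Hanks', exposed from 6–8 hpf in sealed plates at 26C on 14:10 h light:dark, rinsed at 5 dpf. Blinded stereomicroscope scoring of blood pooling at 6 dpf; gain-of-signal versus DMSO.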

Assay [9] is described as follows: CCTE_Padilla_ZF_Score.Any: CCTE's 144 Hour Post-fertilization zebrafish Assay Score for Any Mortality or Malformation, Padilla Lab (AID 2284416). The procedure, abridged: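 Wild-type zebrafish embryos with chorions, one per well in 10% Hanks' from 6–8 hpf, dosed in sealed plates at 26 C, 14:10 h light:dark; rinsed at 5 dpf; blinded scoring at 6 dpf for death or malformation, versus DMSO.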

Assay [10] in a line: CCTE_Padilla_ZF_Score.Tail: CCTE's 144 Hour Post-fertilization zebrafish Assay Score for Tail Malformation, Padilla Lab (AID 2284414). In a few lines: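 Wild-type zebrafish embryos, one per well in 200 uL 10% Hanks', dosed at 6-8 hpf, sealed, and kept at 26 C on a 14:10 h light cycle. Chemical was rinsed out at 5 dpf. Blinded brightfield scoring of tail defects followed at 6 dpf.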

With `O=C(Cl)C(F)(F)C(F)(F)C(F)(F)C(F)(F)C(F)(F)C(F)(F)F`, the call in assay [1], in [3], in assay [4], in assay [5], in [6] and in assay [8] was inactive. In addition, the AC50 in assay [2], in [7] and in [9] was 76.8 µM (active) in each case.

Turning to `NC(=O)C(F)(F)C(F)(F)C(F)(F)C(F)(F)C(N)=O`, the compound was called inactive in assay [1], in assay [2], in [3], in assay [4], in assay [5] and in [6]. For the same compound, the compound was called inactive in assay [7], in [8] and in assay [9].

Take `OC(O)C(F)(F)C(F)(F)F`: the compound was called inactive in assay [1], in assay [2], in assay [3], in assay [4], in assay [5] and in assay [6]. Further, the call in assay [7], in assay [8] and in assay [9] was inactive.

In the case of `OCCCCC(F)(F)C(F)(F)C(F)(F)C(F)(F)F`, the AC50 in [1] was 39.4 µM (active); in assay [2], 29.2 µM (active); in assay [4], 30.6 µM (active); in assay [5], 34.1 µM (active); in [6] it was 88.8 µM (active); in assay [7] it was 21 µM (active). In addition, in assay [9], the AC50 was 29 µM (active). Moreover, the call in assay [3] and in [8] was inactive.

Consider `CNS(=O)(=O)C(F)(F)C(F)(F)C(F)(F)C(F)(F)C(F)(F)C(F)(F)C(F)(F)C(F)(F)F`, for which the half-maximal activity concentration (AC50) in [1] is 85.1 µM (active); in assay [2], 20.7 µM (active); in [4] it was 0.606 µM (active); in [7], 0.737 µM (active); in [9] it was 0.778 µM (active). Moreover, the call in assay [3], in assay [5], in assay [6] and in assay [8] was inactive.

On to `OCC(O)CC(F)(F)C(F)(F)C(F)(F)C(F)(F)F` (stereo not given), for which the compound was classed as inactive in assay [1], in assay [2], in assay [3], in assay [4], in assay [5] and in assay [6]. The outcome in assay [7], in [8] and in assay [9] was inactive.

Turning to `OCC(O)CC(F)(F)C(F)(F)C(F)(F)C(F)(F)C(F)(F)C(F)(F)C(F)(F)C(F)(F)F` (stereo not given), the AC50 in assay [1] is 15.7 µM (active); in assay [2] it was 9.75 µM (active); in [4], 6.73 µM (active); in assay [5], 17.6 µM (active); in [6], 17.7 µM (active); in assay [7], 11.8 µM (active). Also, in [9], the concentration at half-maximal activity (AC50) is 9.82 µM (active). The compound was classed as inactive in assay [3] and in assay [8].

For `O=C(O)C(F)(F)C(F)(F)C(F)(F)OC(F)(C(F)(F)F)C(F)(F)F`, the result in [1], in assay [2], in assay [3], in assay [4], in assay [5] and in [6] was inactive. Also, the compound was classed as inactive in assay [7], in [8] and in [9].

On to `NC(O)(C(F)(F)F)C(F)(F)F`, for which the call in assay [1], in assay [2], in assay [3], in assay [4], in assay [5] and in assay [6] was inactive. The compound was classed as inactive in assay [10], in assay [8] and in [9]. Besides, in assay [7], the AC50 was 85 µM (active).

For `O=S(=O)(O)CCC(F)(F)C(F)(F)C(F)(F)C(F)(F)F`, the compound was called inactive in [1], in assay [2], in assay [3], in assay [4], in assay [5] and in assay [6]. For the same compound, the outcome in assay [7], in assay [8] and in [9] was inactive.

`O=C(O)C(F)(F)OC(F)(F)C(F)(F)OC(F)(F)C(F)(F)OC(F)(F)F`: the outcome in assay [1], in [2], in assay [3], in assay [4], in [5] and in assay [6] was inactive. Also, the compound was called inactive in assay [7], in assay [10], in assay [8] and in assay [9].

On to `O=S(=O)(OCC(F)(F)F)C(F)(F)C(F)(F)C(F)(F)C(F)(F)F`, for which the compound was classed as inactive in assay [1], in assay [3], in [5], in assay [6] and in assay [7]. For the same compound, the AC50 in [2] was 34.1 µM (active); in assay [4], 88.8 µM (active); in assay [8] it was 33.3 µM (active); in assay [9] it was 33.3 µM (active).

Take `NS(=O)(=O)C(F)(F)C(F)(F)C(F)(F)C(F)(F)C(F)(F)C(F)(F)F`: the AC50 in [1] is 2.66 µM (active); in [2] it was 2.27 µM (active); in assay [4], 2.66 µM (active); in assay [5] it was 2.51 µM (active); in [6] it was 4.62 µM (active); in [7], 2.27 µM (active). Also, the AC50 in [9] was 1.81 µM (active). For the same compound, the call in assay [3] and in [8] was inactive.

In the case of `O=C(O)CCC(F)(F)C(F)(F)C(F)(F)C(F)(F)C(F)(F)C(F)(F)C(F)(F)F`, the result in [1], in assay [2], in assay [3], in assay [4], in assay [5] and in [6] was inactive. For the same compound, the outcome in assay [7], in assay [8] and in assay [9] was inactive.

Turning to `O=C(O)C(F)(F)C(F)(F)C(F)(F)C(F)(F)C(F)(F)C(F)(F)C(F)F`, the compound was classed as inactive in assay [1], in [2], in assay [3], in assay [4], in assay [5] and in assay [6]. Moreover, the compound was called inactive in [7], in assay [8] and in assay [9].

Consider `O=C(O)C(F)(F)C(F)(F)C(F)(F)OC(F)(F)F`, for which the result in assay [1], in assay [2], in assay [3], in [4], in [5] and in [6] was inactive. The result in [7], in assay [8] and in [9] was inactive.

Turning to `COC(F)(C(F)F)C(F)(F)F` (stereo not given), the call in assay [1], in assay [2], in assay [3], in assay [4], in assay [5] and in [6] was inactive. Also, the outcome in [7], in assay [8] and in [9] was inactive.

Consider `CO[Si](C)(CCC(F)(F)C(F)(F)C(F)(F)C(F)(F)C(F)(F)C(F)(F)F)OC`, for which the compound was classed as inactive in assay [1], in assay [2], in assay [3], in assay [4], in assay [5] and in assay [6]. In addition, the outcome in [7], in assay [8] and in assay [9] was inactive.

Take `NCC(F)(F)C(F)(F)C(F)(F)C(F)(F)C(F)(F)C(F)(F)F`: the compound was classed as inactive in assay [1], in [3], in assay [4], in assay [5], in [6] and in [8]. The AC50 in assay [2], in [7] and in assay [9] was 75.3 µM (active) in each case.

On to `C=CC(=O)OCC(F)(F)C(F)(F)C(F)(F)COC(=O)C=C`, for which the result in assay [1], in assay [2], in assay [3], in assay [4], in assay [5] and in [7] was inactive. In assay [8], the call was inactive. The figures for the AC50 in [6] and in assay [9] were 10 µM (active) and 8.95 µM (active), respectively.

`NCC(F)(F)C(F)(F)C(F)(F)C(F)(F)C(F)(F)C(F)(F)C(F)(F)C(F)(F)F`: the compound was classed as inactive in [1], in assay [2], in assay [3], in assay [4], in assay [5] and in assay [7]. Further, the result in assay [8] was inactive. The results for the AC50 in assay [6] and in assay [9] were 32.4 µM (active) and 32.9 µM (active), respectively.

With `OCC(F)(F)C(F)(F)C(F)(F)CO`, the call in assay [1], in assay [2], in assay [3], in [4], in assay [5] and in assay [6] was inactive. For the same compound, the outcome in [7], in assay [8] and in assay [9] was inactive.

A word on the AC50: it is the concentration at which the activity in the assay is half-maximal.
